Results: ChEMBL document CHEMBL3988442, “University of Dundee, Small-Polar-MMV Screening Library” (2021)
Hit rate of the full screen: of about 69,000 compounds, about 950 (1.4%) showed an effect of 50% or more. The sample as a whole holds a higher share of strong results than the screen did.

These compounds were tested on Mycobacterium tuberculosis (assay: Cornell M. t heat shock assay; further: in the data most compounds retested in dose-response had high values).
Format: functional, organism-based
Parameters: dose or concentration left out as unconfirmed
`CN1CCCC2(CCN(Cc3cncn3C3CCCCC3)C2)C1=O` (centres undefined) was tested, and the “Percent Effect” value was 13.88%.
In the case of `Cc1cc(C)n(-c2cncc(NCCNC(=O)C(C)C)n2)n1`, the “Percent Effect” value is reported as -20.98%.
For `Cc1ncsc1-c1nnc(C2CCCN2C(=O)CCn2cccn2)o1` (centres undefined), the “Percent Effect” value was 13.77%.
For `O=C(O)C(F)(F)F.c1csc(NCc2n[nH]c3c2CCN(CC2CC2)C3)n1`, the “Percent Effect” value was -23.28%.
With `Cc1cnc(NC(=O)c2csc(NCC(C)C)n2)s1` the “Percent Effect” value was 103.8%.
With `CN(CCCOc1ccccc1)Cc1nccn1C` the “Percent Effect” value was -13.65%.
In the case of `O=C([C@H]1C[C@@H]2CN(c3ncc(F)cn3)C[C@H]1O2)N1CCOCC1`, the “Percent Effect” value is reported as 19.91%.
`CN(Cc1noc(C2CC2)n1)C1CCN(Cc2ccncc2)C1` (centres undefined) was tested, and the “Percent Effect” value was 51.32%.
In the case of `CC(=O)Nc1nc(-c2ccccc2)c[nH]1`, the “Percent Effect” value is reported as -15.03%.
In the case of `CC(C)NC(=O)N1CC(=O)c2sc(NC3CCCCC3)nc2C1`, the “Percent Effect” value is reported as 1.144%.
In the case of `CCC(=O)Nc1cccc(OCC(=O)N[C@@H]2C[C@H]3CC[C@@H]2C3)c1`, the “Percent Effect” value is reported as -8.125%.
With `CN1CCN(S(=O)(=O)c2ccccc2)Cc2cccnc21.O=C(O)C(F)(F)F` the “Percent Effect” value was 19.11%.
In the case of `COc1ccc(C(C)NCc2ccsc2)cc1Cn1cccn1` (centres undefined), the “Percent Effect” value is reported as -10.38%.
For `CN1CCC2(CC1)CC(NC(=O)c1csnn1)c1ccccc1O2.O=C(O)C(F)(F)F` (centres undefined), the “Percent Effect” value was 76.95%.
For `CCn1cc(S(=O)(=O)N(C)Cc2c(Br)cnn2CC)c(C)n1`, the “Percent Effect” value was -19.54%.
With `Cc1nc(COc2ccc(CNCCn3cccn3)cc2)cs1` the “Percent Effect” value was -21.22%.
`CC(=O)N(C)[C@H]1CC[C@]2(CC1)CNC(=O)c1cc(C)ccc1O2` was tested, and the “Percent Effect” value was 5.316%.
With `COc1ncc(NCc2ccsc2)cc1C(N)=O` the “Percent Effect” value was -17.59%.
With `O=C(O)C(F)(F)F.O=C(O)C(F)(F)F.O=C1CO[C@@H]2CN(Cc3nccs3)C[C@H]2N1Cc1ccncc1` the “Percent Effect” value was -20.96%.
For `O=C(O)C(F)(F)F.O=C([C@@H]1C[C@@H]2CCN(Cc3ccoc3)C[C@H]2O1)N1CCCC1`, the “Percent Effect” value was 5.199%.
In the case of `Cc1noc(C)c1C(=O)N1Cc2ncn(C)c2C(COCC2CC2)C1.O=C(O)C(F)(F)F` (centres undefined), the “Percent Effect” value is reported as 16.79%.
`Cc1nc[nH]c1C(=O)N1CCC2(CC1)CN(CCN(C)C)C(=O)O2` was tested, and the “Percent Effect” value was 17.79%.
`Cc1ccccc1C(C)N(C)Cc1nc2c(cnn2C)c(=O)[nH]1` (centres undefined) was tested, and the “Percent Effect” value was -10.61%.
With `Cc1cc(-c2cnn(CCNC(=O)c3cnn(C)c3)c2C2CC2)on1` the “Percent Effect” value was -6.591%.
In the case of `CC(=O)N1CCCC1c1cccc(Cc2ccccc2F)n1` (centres undefined), the “Percent Effect” value is reported as -21.24%.
For `Cc1cccc(CNC(Cc2ccsc2)c2nc(C)c(C)s2)n1.Cl` (centres undefined), the “Percent Effect” value was 106.6%.
`OCCNc1cc(N2CCC(n3cc(C4CCCC4)nn3)CC2)ncn1` was tested, and the “Percent Effect” value was 8.872%.
`COCC(=O)N1CC[C@H]2O[C@@H](C)C[C@H]2C1` was tested, and the “Percent Effect” value was 64.99%.
With `O=C(Cc1ccccc1)N1CC[C@H]2[C@@H]1CCC(=O)N2Cc1ccncc1.O=C(O)C(F)(F)F` the “Percent Effect” value was -22.84%.
With `NC(=O)NC(=O)CN1CCN(c2nccs2)CC1` the “Percent Effect” value was -3.548%.
With `Cn1cc(CN2CC[C@H]3O[C@H](C(=O)Nc4cnccn4)CC[C@H]32)cn1.O=C(O)C(F)(F)F` the “Percent Effect” value was -14.77%.
`CCOc1nc2cccnc2n(CC(=O)NCCOC)c1=O` was tested, and the “Percent Effect” value was 5.103%.
With `Cc1cc(C)n(C2=NC(NCCC(C)C)c3c(sc4c3CCCC4)N2)n1` (centres undefined) the “Percent Effect” value was 11.87%.
In the case of `COc1cc2cc(C)c(SCCN3CCCC3)nc2cc1OC.Cl`, the “Percent Effect” value is reported as 5.186%.
In the case of `CCN1c2ccc(-c3cncn3CC(=O)NC(C)(C)C)cc2CC1C.Cl` (centres undefined), the “Percent Effect” value is reported as 85.85%.
`CN(C)c1ccc(NC(=O)NCC2CCOC2)cn1` (centres undefined) was tested, and the “Percent Effect” value was 74.68%.
`CN1CCCCC1c1ncc2c(n1)CCN(Cc1ccccc1Cl)C2` (centres undefined) was tested, and the “Percent Effect” value was 87.15%.
`COc1nccnc1-c1cc(NC2CCCC2)nc2[nH]ccc12` was tested, and the “Percent Effect” value was 103.35%.
For `O=C1c2c(O)cc(O)cc2O[C@@H](c2ccc(O)cc2)[C@@H]1O`, the “Percent Effect” value was 53.66%.
For `CC(=O)N1C[C@@H]2CC[C@H](C1)N(C(=O)CCc1n[nH]c3c1CCCC3)C2`, the “Percent Effect” value was -1.596%.
With `Fc1ccc(CN2CCOC[C@H](Oc3cccnc3)C2)cc1` the “Percent Effect” value was -34.69%.
For `CCCC(=O)Nc1ccc2c(c1)C1(CCOCC1)CN2CCOC.O=C(O)C(F)(F)F`, the “Percent Effect” value was 15.62%.
In the case of `Cc1cc(NCc2ccc(CO)cc2)n2nc(C)cc2n1`, the “Percent Effect” value is reported as 10.67%.
In the case of `COc1ccc(CN2CC(O)CN(C(=O)OCC(C)C)CC2=O)cc1` (centres undefined), the “Percent Effect” value is reported as 43.83%.
In the case of `Cc1cnn(CC2CCCCN2CC(=O)Nc2nc(C)cs2)c1` (centres undefined), the “Percent Effect” value is reported as 74.94%.
In the case of `CC(CN1CCOCC1)n1cncc1-c1ccc2c(c1)CCCN2C.Cl` (centres undefined), the “Percent Effect” value is reported as -23.4%.
For `COCc1ncn2c1CN(C(=O)c1ccc3ccccc3n1)CC2.O=C(O)C(F)(F)F`, the “Percent Effect” value was -56.59%.
For `CN(C(=O)C(c1c(F)cccc1Cl)N(C)C)c1nccs1` (centres undefined), the “Percent Effect” value was -3.774%.
For `CCN(CC)c1ccc(NC(=O)NCC2CCOC2)cn1` (centres undefined), the “Percent Effect” value was 3.627%.
With `CCOCc1cnc2n1CCN(C(=O)c1ccccc1)C2C` (centres undefined) the “Percent Effect” value was 53.26%.
`Cc1ccc(N2CCN(c3ccccc3C)CC2C)nn1` (centres undefined) was tested, and the “Percent Effect” value was 2.644%.
For `CNC(C(=O)OC)c1cc(F)ccc1F.Cl` (centres undefined), the “Percent Effect” value was 1.092%.
In the case of `CN1Cc2ccccc2N(CC(O)C(F)(F)F)CCC1=O` (centres undefined), the “Percent Effect” value is reported as 42.32%.
`O=C(NCCNc1ncccn1)C1CCN(C(=O)NC2CC2)CC1` was tested, and the “Percent Effect” value was 12.93%.
`COc1ccc(C2CCCN2S(=O)(=O)N(C)C)cc1` (centres undefined) was tested, and the “Percent Effect” value was -0.3722%.
In the case of `Cn1ccnc1-c1noc(NCc2ccccc2)n1`, the “Percent Effect” value is reported as -11.975%.
`Cc1nc(CN(C)C2CCN(Cc3ccc4ccccc4n3)C2)no1` (centres undefined) was tested, and the “Percent Effect” value was 86.18%.
`CN(C)[C@@H]1CN(Cc2ccccc2O)C[C@H]1c1cn(C)c2ccccc12.Cl` was tested, and the “Percent Effect” value was 12.04%.
With `Cc1nc(CO[C@@H]2CN(Cc3nccs3)[C@@H]3COC[C@@H]32)cs1.O=C(O)C(F)(F)F` the “Percent Effect” value was -44.36%.
In the case of `CC(O)c1cccc(Nc2nc(NCCO)c3ccccc3n2)c1` (centres undefined), the “Percent Effect” value is reported as 10.04%.
`O=C(O)C(F)(F)F.O=C(O)C(F)(F)F.c1cncc(N2CCCC3(CN(Cc4cccs4)CCO3)C2)c1` (centres undefined) was tested, and the “Percent Effect” value was -18.25%.
For `Cc1ccc(CN(C(=O)NCCNC(=O)c2cccnc2)C(C)C)o1`, the “Percent Effect” value was -12.97%.
In the case of `CO[C@@H]1CCN(C(=O)c2ccsc2)[C@@H]2CN(CC3CC3)C[C@@H]21.O=C(O)C(F)(F)F`, the “Percent Effect” value is reported as 9.15%.
In the case of `CCC[C@]12CN3C[C@](C)(CN(C1)C3c1[nH]c(=O)[nH]c(=O)c1C)C2=O` (some centres undefined), the “Percent Effect” value is reported as -3.215%.
For `O=C(O)C(F)(F)F.O=C(O)C(F)(F)F.c1cncc(CN2CCc3ncnc(C4CCOC4)c3CC2)c1` (centres undefined), the “Percent Effect” value was -9.628%.
For `CS(=O)(=O)CC(=O)NCC1OCCc2cn(CC3CC3)nc21` (centres undefined), the “Percent Effect” value was 11.68%.
With `Cc1nc(-c2ccc(F)cc2)cc(C2CCNCC2)n1` the “Percent Effect” value was -9.323%.
`C[C@]1(O)CN(Cc2ncccc2F)CC[C@@H]1Oc1cccc(F)c1` was tested, and the “Percent Effect” value was 32.25%.
For `O=C(NCc1ccco1)[C@H]1CC[C@@H]2[C@@H](CCN2C2CCC2)O1.O=C(O)C(F)(F)F`, the “Percent Effect” value was -4.585%.
`CCOc1ccc2nc(CN3CCOC(CN)C3)ccc2c1` (centres undefined) was tested, and the “Percent Effect” value was 16.64%.
`Cc1nc(NCc2cccnc2)c2c(n1)c(C)nn2C` was tested, and the “Percent Effect” value was 15.35%.
With `COCCN1CCC12CCN(C(=O)c1ccc(C)nc1)C2.O=C(O)C(F)(F)F` (centres undefined) the “Percent Effect” value was 29.56%.
For `COCCC(=O)N1CCC(c2cc(O)n(C)n2)C1` (centres undefined), the “Percent Effect” value was 9.695%.
`O=C(O)C(F)(F)F.O=C(O)C(F)(F)F.c1cncc(O[C@@H]2CC[C@H]3[C@H]2OCCN3C2CCCC2)c1` was tested, and the “Percent Effect” value was -35.82%.
In the case of `O=C(O)C(F)(F)F.O=C(O)C(F)(F)F.c1cnc(N2CCO[C@H]3CN(CC4CC4)C[C@H]32)nc1`, the “Percent Effect” value is reported as -34.72%.
In the case of `Cc1cc(CN2C[C@H](OCC3CCOCC3)[C@H]3COC[C@H]32)oc1C.O=C(O)C(F)(F)F`, the “Percent Effect” value is reported as 5.146%.
For `Cc1cccc(CN2CCC(Cc3ccccc3F)CC2)n1`, the “Percent Effect” value was 100.5%.
For `O=C(O)C(F)(F)F.O=C(O)C(F)(F)F.c1cc(-c2ccc3nc(C4CCN(CC5CC5)CC4)nn3c2)ccn1`, the “Percent Effect” value was -27.27%.
With `Cc1cc(C)n(CCCn2cncc2-c2ccc3c(c2)CC(C)N3C)n1.Cl` (centres undefined) the “Percent Effect” value was 79.43%.
With `Cn1cc(CN2CC[C@@H]3[C@@H](CO[C@H]3CNC(=O)c3ccco3)C2)cn1.O=C(O)C(F)(F)F.O=C(O)C(F)(F)F` the “Percent Effect” value was -15.87%.
With `CN(C)[C@@H]1CCN(C(=O)c2cccc(C#N)c2)[C@H]1Cc1cnn(C)c1.O=C(O)C(F)(F)F` the “Percent Effect” value was 5.533%.
In the case of `C1CC(CN2CCc3c(nnn3CC3CC3)C2COCC2CC2)C1.O=C(O)C(F)(F)F` (centres undefined), the “Percent Effect” value is reported as -20.7%.
With `CCC(=O)Nc1ccc2c(c1)C1(CCOCC1)CN2CCOC.O=C(O)C(F)(F)F` the “Percent Effect” value was 46.17%.
For `Cc1ccc(CN(C)C(=O)CN2CCCC2c2cnn(C)c2)o1` (centres undefined), the “Percent Effect” value was 15.31%.
In the case of `Cc1cnn(CCNCc2nc(-c3ccsc3)oc2C)c1`, the “Percent Effect” value is reported as -4.227%.
In the case of `CC(C)CC(NCc1cccs1)c1ccccn1` (centres undefined), the “Percent Effect” value is reported as 99.48%.
With `CCCC(=O)N(CCCN1CCOCC1)c1nc2c(Cl)cccc2s1.Cl` the “Percent Effect” value was 25.9%.
For `O=C(c1cccnc1O)N1CCN(CCc2cccs2)CC1`, the “Percent Effect” value was 3.025%.
With `COc1ccccc1[C@@H]1CN(Cc2ccc3nsnc3c2)C[C@H]1C(=O)O` the “Percent Effect” value was -17.79%.
